Consider 8 sequences from article PMC7862700, “An all-to-all approach to the identification of sequence-specific readers for epigenetic DNA modifications on cytosine”.

Test in all cases: DAPPL (digital affinity profiling via proximity ligation, sequencing); 10 mM Tris-HCl pH 7.5, 50 mM NaCl, 1 mM DTT, 4% glycerol, room temperature, 30 min; GST-TFs on glutathione beads, 16-mer random dsDNA library, 0.1% formaldehyde crosslink after washing; high values mean tight binding
What all share (details): protein: recombinant; tags: N-terminal GST; dsDNA, one strand shown

One test has as its target T1, FLI1 (Homo sapiens, UniProt Q01543 1-452).
T1 sequence: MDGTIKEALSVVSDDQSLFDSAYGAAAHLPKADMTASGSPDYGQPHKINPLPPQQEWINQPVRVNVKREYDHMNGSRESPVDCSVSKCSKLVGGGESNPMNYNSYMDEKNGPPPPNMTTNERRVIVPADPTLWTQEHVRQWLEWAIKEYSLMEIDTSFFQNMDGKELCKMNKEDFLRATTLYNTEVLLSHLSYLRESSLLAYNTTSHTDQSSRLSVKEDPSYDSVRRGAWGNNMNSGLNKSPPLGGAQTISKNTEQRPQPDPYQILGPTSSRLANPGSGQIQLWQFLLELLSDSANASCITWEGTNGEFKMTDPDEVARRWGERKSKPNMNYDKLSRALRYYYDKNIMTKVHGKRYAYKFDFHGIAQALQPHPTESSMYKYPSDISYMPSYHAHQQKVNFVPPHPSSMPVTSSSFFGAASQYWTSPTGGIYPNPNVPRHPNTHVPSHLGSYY
In outline: (§1)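 Human transcription factors carrying a GST fusion were produced in yeast, bound to glutathione beads, tagged with DNA barcodes and pooled together with a tag-only sample. Each pool was held with 200 nmole of a random double-stranded 16-mer DNA library in Tris/NaCl/DTT/glycerol buffer for 30 min at room temperature, then washed, crosslinked in 0.1% formaldehyde, proximity-ligated with BsaI/T4 ligase (1 h, 37 °C), PCR-amplified and sequenced on an Illumina NextSeq500. Binding signal is the read frequency of each hexamer for a given factor divided by its frequency in the tag-only sample.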

The target in a further test is T2, ELK1 (Homo sapiens, UniProt P19419 1-428).
T2 sequence: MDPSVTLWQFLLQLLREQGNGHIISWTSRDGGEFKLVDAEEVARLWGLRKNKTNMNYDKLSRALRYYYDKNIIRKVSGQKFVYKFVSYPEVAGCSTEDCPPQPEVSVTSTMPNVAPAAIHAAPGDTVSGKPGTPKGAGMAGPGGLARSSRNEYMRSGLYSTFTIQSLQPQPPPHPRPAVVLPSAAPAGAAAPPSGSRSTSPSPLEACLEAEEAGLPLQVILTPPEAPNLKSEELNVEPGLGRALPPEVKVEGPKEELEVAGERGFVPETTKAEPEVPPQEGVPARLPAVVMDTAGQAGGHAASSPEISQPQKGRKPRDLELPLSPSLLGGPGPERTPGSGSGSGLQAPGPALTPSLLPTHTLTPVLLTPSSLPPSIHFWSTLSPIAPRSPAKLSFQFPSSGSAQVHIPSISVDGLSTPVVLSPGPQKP
In outline: as §1

The target in another test is T3, GABPA (Homo sapiens, UniProt Q06546 1-454).
T3 sequence: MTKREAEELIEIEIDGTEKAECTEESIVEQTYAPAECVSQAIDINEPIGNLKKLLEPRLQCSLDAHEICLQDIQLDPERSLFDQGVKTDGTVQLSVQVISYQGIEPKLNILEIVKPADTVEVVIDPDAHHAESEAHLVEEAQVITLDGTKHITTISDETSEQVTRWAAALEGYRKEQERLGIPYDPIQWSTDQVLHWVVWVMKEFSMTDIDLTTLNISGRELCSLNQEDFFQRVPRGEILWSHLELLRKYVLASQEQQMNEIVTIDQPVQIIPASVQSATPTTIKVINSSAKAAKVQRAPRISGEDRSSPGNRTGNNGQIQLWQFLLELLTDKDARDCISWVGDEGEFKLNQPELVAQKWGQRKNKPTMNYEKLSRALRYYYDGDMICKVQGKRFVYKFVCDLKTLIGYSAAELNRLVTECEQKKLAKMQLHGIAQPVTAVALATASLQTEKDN
In outline: as §1

For another test, the target named is T4, ERG (Homo sapiens, UniProt P11308 1-479).
T4 sequence: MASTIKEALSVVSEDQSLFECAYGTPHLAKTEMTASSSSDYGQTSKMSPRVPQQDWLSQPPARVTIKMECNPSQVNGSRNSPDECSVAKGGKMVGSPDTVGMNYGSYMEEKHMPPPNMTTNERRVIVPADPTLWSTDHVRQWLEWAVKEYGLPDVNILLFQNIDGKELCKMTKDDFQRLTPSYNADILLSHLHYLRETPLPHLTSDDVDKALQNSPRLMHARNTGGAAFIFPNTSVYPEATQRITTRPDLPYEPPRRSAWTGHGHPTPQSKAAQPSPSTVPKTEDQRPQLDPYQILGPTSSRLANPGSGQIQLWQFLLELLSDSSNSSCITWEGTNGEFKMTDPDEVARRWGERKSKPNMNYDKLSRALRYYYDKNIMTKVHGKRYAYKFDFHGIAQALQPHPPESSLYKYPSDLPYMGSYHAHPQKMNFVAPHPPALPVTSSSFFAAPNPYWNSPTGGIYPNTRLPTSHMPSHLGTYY
In outline:
as §1

The next test has as its target ELF1 (Homo sapiens, UniProt P32519 1-619). In outline: as §1
Another test deals with T5, EHF (Homo sapiens, UniProt Q9NZC4 1-300).
T5 sequence: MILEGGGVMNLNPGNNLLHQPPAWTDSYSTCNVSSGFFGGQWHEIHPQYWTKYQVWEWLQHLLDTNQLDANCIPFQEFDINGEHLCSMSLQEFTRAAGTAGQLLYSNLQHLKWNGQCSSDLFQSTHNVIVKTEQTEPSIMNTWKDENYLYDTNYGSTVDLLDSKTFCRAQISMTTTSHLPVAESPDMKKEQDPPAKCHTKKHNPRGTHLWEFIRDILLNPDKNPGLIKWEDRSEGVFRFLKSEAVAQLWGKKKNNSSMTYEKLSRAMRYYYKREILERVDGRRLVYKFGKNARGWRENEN
In outline: as §1

The target of another test is SPI1 (Homo sapiens, UniProt P17947 1-270). In outline: as §1
Another test deals with SPIB (Homo sapiens, UniProt Q01892 1-262). In outline:
as §1

The target of the next test is T6, ELK3 (Homo sapiens, UniProt P41970 1-407).
T6 sequence: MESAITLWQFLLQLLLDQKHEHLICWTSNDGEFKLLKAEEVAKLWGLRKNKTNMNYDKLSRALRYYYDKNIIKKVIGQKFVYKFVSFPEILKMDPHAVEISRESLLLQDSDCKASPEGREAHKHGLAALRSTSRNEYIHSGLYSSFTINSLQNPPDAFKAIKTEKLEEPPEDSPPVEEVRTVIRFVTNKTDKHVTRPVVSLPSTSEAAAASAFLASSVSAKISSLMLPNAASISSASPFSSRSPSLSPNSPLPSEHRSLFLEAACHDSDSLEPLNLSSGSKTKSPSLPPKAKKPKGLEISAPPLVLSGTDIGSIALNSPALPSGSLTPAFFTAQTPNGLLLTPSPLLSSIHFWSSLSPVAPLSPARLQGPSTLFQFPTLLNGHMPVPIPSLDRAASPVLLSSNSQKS
In outline:
as §1

SPIB, sequence (Q01892 whole entry): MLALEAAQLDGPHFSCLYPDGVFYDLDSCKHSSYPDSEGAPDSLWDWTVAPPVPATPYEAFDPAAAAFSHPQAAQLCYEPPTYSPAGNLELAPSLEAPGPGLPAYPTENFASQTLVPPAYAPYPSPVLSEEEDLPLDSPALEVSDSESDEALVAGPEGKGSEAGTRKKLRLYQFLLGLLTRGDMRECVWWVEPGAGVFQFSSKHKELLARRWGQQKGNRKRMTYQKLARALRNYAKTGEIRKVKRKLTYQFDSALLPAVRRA
ELF1, sequence (P32519 whole entry): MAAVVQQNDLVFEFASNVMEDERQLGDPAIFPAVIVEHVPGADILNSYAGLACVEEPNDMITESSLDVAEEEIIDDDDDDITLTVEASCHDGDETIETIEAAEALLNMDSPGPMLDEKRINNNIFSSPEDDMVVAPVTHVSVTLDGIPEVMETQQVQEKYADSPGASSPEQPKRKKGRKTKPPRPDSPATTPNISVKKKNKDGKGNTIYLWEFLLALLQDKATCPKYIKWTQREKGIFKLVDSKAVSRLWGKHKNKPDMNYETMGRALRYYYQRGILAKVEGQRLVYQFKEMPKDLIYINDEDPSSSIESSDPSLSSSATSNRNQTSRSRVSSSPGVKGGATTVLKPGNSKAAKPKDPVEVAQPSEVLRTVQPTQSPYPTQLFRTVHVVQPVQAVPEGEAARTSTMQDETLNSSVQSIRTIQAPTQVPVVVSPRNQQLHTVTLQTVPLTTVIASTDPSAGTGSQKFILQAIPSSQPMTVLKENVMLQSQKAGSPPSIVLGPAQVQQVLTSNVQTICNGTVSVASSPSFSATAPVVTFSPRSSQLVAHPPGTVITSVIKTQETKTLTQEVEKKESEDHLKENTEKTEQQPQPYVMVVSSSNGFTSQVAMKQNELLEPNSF

In the case of AAATGT, the binding signal in the test with FLI1 is 1.24 fold enrichment (6-mer frequency, TF over GST control); with ELK1, 1.19 fold enrichment (6-mer frequency, TF over GST control); in the test with GABPA, 1.25 fold enrichment (6-mer frequency, TF over GST control); with ERG, 1.31 fold enrichment (6-mer frequency, TF over GST control); in the test with ELF1, 1.38 fold enrichment (6-mer frequency, TF over GST control); with EHF it was 1.32 fold enrichment (6-mer frequency, TF over GST control). Also, the binding signal is 1.26 fold enrichment (6-mer frequency, TF over GST control) with SPI1; 1.42 fold enrichment (6-mer frequency, TF over GST control) in the test with SPIB; 1.37 fold enrichment (6-mer frequency, TF over GST control) with ELK3.
As to ATATGC, the binding signal is 1.09 fold enrichment (6-mer frequency, TF over GST control) in the test with FLI1; 1.15 fold enrichment (6-mer frequency, TF over GST control) in the test with ELK1; 1.15 fold enrichment (6-mer frequency, TF over GST control) with GABPA; 1.13 fold enrichment (6-mer frequency, TF over GST control) with ERG; 1.1 fold enrichment (6-mer frequency, TF over GST control) with ELF1; 1.08 fold enrichment (6-mer frequency, TF over GST control) in the test with EHF. Moreover, the binding signal was 1.16 fold enrichment (6-mer frequency, TF over GST control) in the test with SPI1; 1.07 fold enrichment (6-mer frequency, TF over GST control) with SPIB; 1.05 fold enrichment (6-mer frequency, TF over GST control) with ELK3.
On to CTCGAC, for which the binding signal with FLI1 is 1.49 fold enrichment (6-mer frequency, TF over GST control); with ELK1, 1.47 fold enrichment (6-mer frequency, TF over GST control); in the test with GABPA, 1.53 fold enrichment (6-mer frequency, TF over GST control); with ERG it was 1.47 fold enrichment (6-mer frequency, TF over GST control); with ELF1, 1.53 fold enrichment (6-mer frequency, TF over GST control); with EHF, 1.46 fold enrichment (6-mer frequency, TF over GST control). For the same sequence, the binding signal in the test with SPI1 was 1.34 fold enrichment (6-mer frequency, TF over GST control); with SPIB, 1.33 fold enrichment (6-mer frequency, TF over GST control); with ELK3, 1.36 fold enrichment (6-mer frequency, TF over GST control).
Turning to ATGCTT, the binding signal with FLI1 was 1.35 fold enrichment (6-mer frequency, TF over GST control); with ELK1 it was 1.42 fold enrichment (6-mer frequency, TF over GST control); in the test with GABPA, 1.26 fold enrichment (6-mer frequency, TF over GST control); in the test with ERG, 1.32 fold enrichment (6-mer frequency, TF over GST control); with ELF1, 1.27 fold enrichment (6-mer frequency, TF over GST control); with EHF it was 1.29 fold enrichment (6-mer frequency, TF over GST control). For the same sequence, the binding signal is 1.24 fold enrichment (6-mer frequency, TF over GST control) in the test with SPI1; 1.4 fold enrichment (6-mer frequency, TF over GST control) with SPIB; 1.36 fold enrichment (6-mer frequency, TF over GST control) with ELK3.
As for CTACCT, the binding signal was 1.37 fold enrichment (6-mer frequency, TF over GST control) with FLI1; 1.46 fold enrichment (6-mer frequency, TF over GST control) with ELK1; 1.35 fold enrichment (6-mer frequency, TF over GST control) with GABPA; 1.43 fold enrichment (6-mer frequency, TF over GST control) with ERG; 1.35 fold enrichment (6-mer frequency, TF over GST control) in the test with ELF1; 1.46 fold enrichment (6-mer frequency, TF over GST control) in the test with EHF. Further, the binding signal was 1.45 fold enrichment (6-mer frequency, TF over GST control) in the test with SPI1; 1.4 fold enrichment (6-mer frequency, TF over GST control) with SPIB; 1.44 fold enrichment (6-mer frequency, TF over GST control) in the test with ELK3.
In the case of AAACAT, the binding signal in the test with FLI1 was 1.53 fold enrichment (6-mer frequency, TF over GST control); in the test with ELK1, 1.4 fold enrichment (6-mer frequency, TF over GST control); with GABPA it was 1.49 fold enrichment (6-mer frequency, TF over GST control); in the test with ERG, 1.37 fold enrichment (6-mer frequency, TF over GST control); with ELF1, 1.5 fold enrichment (6-mer frequency, TF over GST control); with EHF, 1.43 fold enrichment (6-mer frequency, TF over GST control). Moreover, the binding signal was 1.36 fold enrichment (6-mer frequency, TF over GST control) with SPI1; 1.48 fold enrichment (6-mer frequency, TF over GST control) with SPIB; 1.46 fold enrichment (6-mer frequency, TF over GST control) with ELK3.
Take TTAGCA: the binding signal was 1.21 fold enrichment (6-mer frequency, TF over GST control) in the test with FLI1; 1.19 fold enrichment (6-mer frequency, TF over GST control) in the test with ELK1; 1.16 fold enrichment (6-mer frequency, TF over GST control) with GABPA; 1.3 fold enrichment (6-mer frequency, TF over GST control) in the test with ERG; 1.18 fold enrichment (6-mer frequency, TF over GST control) with ELF1; 1.21 fold enrichment (6-mer frequency, TF over GST control) with EHF. Further, the binding signal with SPI1 is 1.15 fold enrichment (6-mer frequency, TF over GST control); with SPIB it was 1.15 fold enrichment (6-mer frequency, TF over GST control); with ELK3, 1.17 fold enrichment (6-mer frequency, TF over GST control).
Take CCCGCT: the binding signal is 1.38 fold enrichment (6-mer frequency, TF over GST control) in the test with FLI1; 1.31 fold enrichment (6-mer frequency, TF over GST control) with ELK1; 1.34 fold enrichment (6-mer frequency, TF over GST control) with GABPA; 1.3 fold enrichment (6-mer frequency, TF over GST control) in the test with ERG; 1.44 fold enrichment (6-mer frequency, TF over GST control) in the test with ELF1; 1.48 fold enrichment (6-mer frequency, TF over GST control) with EHF. In addition, the binding signal was 1.37 fold enrichment (6-mer frequency, TF over GST control) with SPI1; 1.35 fold enrichment (6-mer frequency, TF over GST control) in the test with SPIB; 1.35 fold enrichment (6-mer frequency, TF over GST control) in the test with ELK3.
